Measurements taken from PubChem BioAssay AID1985 (Southern Research Specialized Biocontainment Screening …, 2009).
The whole screen tested about 2,300 compounds, of which about 1,000 (43%) were called active. So high a share suggests a set chosen from earlier hits. This is one part of the list. Results with a measured potency or affinity are listed apart. Values without a mark were called inactive. The rule behind the calls is not given here.

experiment: modified counter assay using GFP fluorescence, PhoP regulon inhibitor project, dose response (AID 1985); conditions: S. Typhi, 4 h; series mostly up to 150 µM; inhibition: at the top concentration

Row | SMILES | inhibition [%]
1 | COCCN1CC(=O)N2C(c3cccc(OC)c3)c3[nH]c4ccccc4c3C[C@H]2C1=O (stereo partly drawn) | 10.3
2 | Cc1ccc2c(c1)C1CN(C)CCC1N2C(=O)COc1ccccc1F (stereo not drawn) | 21.9
3 | c1ccc(CN2CCC(Nc3nc(-c4ccccc4)nc4ccccc34)CC2)cc1 | 32.4
4 | CCOC(=O)c1cc(-c2ccc(F)cc2)n(CCC(=O)NC2CCN(Cc3ccccc3)CC2)c1C | -13
5 | c1ccc(CN2CCC(Nc3nc(-c4cccs4)nc4ccccc34)CC2)cc1 | 17.1
6 | c1ccc(CN2CCC(N3CCN(Cc4ccc5c(c4)OCO5)CC3)CC2)cc1 | -25.1
7 | Cc1ccccc1C(=O)c1cccn1CC(=O)NCCC1=CCCCC1 | 13.5
8 | Cc1cc2ccccc2c(=O)n1CC(=O)NCCC1=CCCCC1 | 10.5
9 | Clc1ccc(OCc2nc(-c3ccc(Br)o3)no2)cc1 | -12.4
10 | CN1CCN(c2ccccc2NC(=O)c2cc3c(s2)-c2ccccc2OC3)CC1 | -16.3
11 | NCC/C=C1/c2ccccc2CSc2ccccc21 | -35.5
12 | c1ccc2c(Nc3nnc(-c4ccncc4)s3)cccc2c1 | 15.6
13 | O=C(Nc1ccc(N2CCOCC2)cc1)c1ccc(S(=O)(=O)NCc2ccco2)cc1 | 12
14 | CCc1cccc(NC(=O)CSC2=NS(=O)(=O)c3ccccc32)c1 | 37.1
15 | O=C(CNC(=O)Cn1ccc2ccccc2c1=O)NCCCN1CCCCCC1 | -3.62
16 | O=C1CCCN1CCC1CCN(C2CC(=O)N(c3ccc(Cl)cc3)C2=O)CC1 (stereo not drawn) | 3.09
17 | CC(NCC(O)COCCC12CC3CC(CC(C3)C1)C2)c1ccccc1 (stereo not drawn) | 3.19
18 | CS(=O)(=O)c1cnc2c(-c3ccsc3)cnn2c1N | -32.5
19 | O=C(CCSCc1ccccc1F)NCc1cccs1 | 0.85
20 | CC(OC(=O)Cc1coc2cc3c(cc12)CCC3)C(=O)NCc1ccc2c(c1)OCO2 (stereo not drawn) | -2.07
21 | COc1cc2[nH]c(=S)n(CC3CCCO3)c(=O)c2cc1OC (stereo not drawn) | -1.07
22 | Cc1ccc(NC2OC(CO)C(O)C(O)C2O)cc1 (stereo not drawn) | 6.18
23 | Cc1cn([C@H]2C[C@H](N=[N+]=[N-])[C@@H](CO)O2)c(=O)[nH]c1=O | -20.3
24 | O=C(COC(=O)CNC(=O)c1ccccc1)Nc1ccc(F)c([N+](=O)[O-])c1 | 4.84

Row | SMILES | inhibition [%]
25 | Cc1[nH]nc2c1C(c1ccc(-c3ccccc3C#N)o1)C(C#N)=C(N)O2 (stereo not drawn) | -8.42
26 | O=C(NCc1cccs1)C(=O)NCC(c1ccco1)N1CCN(c2ccc(F)cc2)CC1 (stereo not drawn) | 0.62
27 | CCCN(CCC)CC(=O)Nc1cccc2c1OCO2 | 4.86
28 | CC(=O)c1cccc(NC(=S)NNC(=O)c2ccco2)c1 | 1.31
29 | O=C(/C=C/c1ccco1)NC(=S)Nc1cccc(-c2nc3ccccc3o2)c1 | -12.6
30 | O=C(NC(=S)Nc1c(F)cc(F)cc1Br)c1ccc2c(c1)OCCO2 | -3.71
31 | O=C(/C=C/c1ccccc1)NNC(=O)c1ccco1 | -23.5
32 | c1csc(-n2nc3ccccc3n2)c1 | -6.55
33 | CC1Cc2ccccc2N1C(=O)CN1C(=O)C(=O)N(Cc2ccccc2)C1=O (stereo not drawn) | -20.8
34 | CC(C)(C)SCCNC(=O)c1ccccc1 | 18.5
35 | CCOc1ccc(-c2c[n+]3c(n2-c2ccccc2)CCCCC3)cc1 | -17.4
36 | COCCCNc1c2c(nc3nnnn13)CCCC2 | -4.03
37 | CC(C)(C)c1ccc(OCCNC(=S)Nc2ccccc2)cc1 | -2.57
38 | O=C(NCCCNc1ccnc2cc(Cl)ccc12)c1ccccc1F | -0.31
39 | C#CCOC(=O)c1ccccc1C(=O)OCC#C | 12.4
40 | C=CCNc1nc(-c2ccccc2)nc(-n2ccnc2)n1 | -15.1
41 | O=C(CSc1nc2ccccc2o1)c1cc2ccccc2oc1=O | 25.9
42 | CC(Sc1nc2ccccc2o1)C(=O)O (stereo not drawn) | 34.4
43 | CN(CCO)CC(O)Cn1cnc2c1c(=O)n(C)c(=O)n2C (stereo not drawn) (tested in a mixture with another compound) | 9.5
44 | Cc1ccc(N2CC(C(=O)OCc3ccccc3F)CC2=O)cc1 (stereo not drawn) | -10.2
45 | Cc1cc2oc(=O)cc(CN3CCN(C/C=C/c4ccccc4)CC3)c2cc1O | 19.4
46 | O=C(O)/C=C/c1cn(-c2ccccc2)nc1-c1cc2ccccc2oc1=O | 10.6
47 | Oc1c(Br)cc(Br)cc1Oc1ccc(Br)cc1Br | -3.41
48 | Cc1cccc(N/N=C/c2ccc(O)c(O)c2O)c1 | 26.2

Row | SMILES | inhibition [%]
49 | Oc1c(Br)cc(Br)cc1C=Nc1cccc2ncccc12 | 21.8
50 | Cc1cc(C)nc(NS(=O)(=O)c2ccc(N3C(=O)C4CC=C(Cl)CC4C3=O)cc2)n1 (stereo not drawn) | -20.4
51 | Cc1cc(C)cc(NC(=O)C(Sc2nnc(C)c(=O)[nH]2)c2ccccc2)c1 (stereo not drawn) | 16.1
52 | Cc1c(C)n(C)c2ccc(C(=O)NCc3cccs3)cc12 | 18.9
53 | Cc1cccc2cc(C(c3nnnn3Cc3ccccc3)N3CCN(C)CC3)c(=O)[nH]c12 (stereo not drawn) | 23.6
54 | CCN(CC)C(=O)CNC(=O)Cc1ccc(Cl)cc1 | -19.9
55 | CCCCc1ccc2[nH]cc(CCN)c2c1 | 14.2
56 | S=C1SCN(Cc2cccnc2)CN1Cc1cccnc1 | 29.1
57 | Cc1nc2nc(COc3ccccc3)nn2c(C)c1Cl | 5.1
58 | O=C(Nc1ccc(N2CCOCC2)c(Cl)c1)c1ccccc1F | 14.4
59 | Cc1cc2oc(C(=O)NCc3ccncc3)c(C)c2cc1C | -7.42
60 | O=C(Nc1ccc(Nc2ccncc2)cc1)c1ccc([N+](=O)[O-])cc1 | 27.2
61 | CC(=O)Nc1cccc(NS(=O)(=O)Cc2ccc(Cl)cc2)c1 | -8.02
62 | COc1ccc2c(c1)CC1(CN2C)C(=O)NC(=O)N(CCc2ccccc2)C1=O (stereo not drawn) | 18.7
63 | Cc1ccc(C(=O)O)cc1N=Cc1cc(Br)cc(Br)c1O | -3.47
64 | Nc1ccc(S(=O)(=O)c2ccc(N)cc2)cc1 | 1.39
65 | O=C(N/N=C/c1cccnc1)c1cccc(Cl)c1 | -34.7
66 | Nc1nonc1-n1nnc(C(=O)N/N=C/c2ccccc2O)c1CN1CCCC1 | 38.2
67 | Nc1cc(=O)[nH]c(=S)n1-c1cccc(C(F)(F)F)c1 | 21.7
68 | O=C1c2[nH]nc(-c3ccccc3O)c2C(c2ccc(F)cc2)N1CC1CCCO1 (stereo not drawn) | 7.59
69 | C=CCNC(=O)NC(=O)COC(=O)/C(C#N)=C/c1ccc(OC)cc1 | 11
70 | N#CCCn1ncc2ccccc21 | -15.1
71 | Cc1c(C)c2ccc(OC(C)C(=O)N[C@@H](Cc3c[nH]c4ccccc34)C(=O)O)c(C)c2oc1=O (stereo partly drawn) | -7.47
72 | COc1ccc(/C=N/NC(=O)c2cccnc2)cc1 | 10.5

Row | SMILES | inhibition [%]
73 | Cc1ccc(N=Cc2cc(Br)cc(Cl)c2O)cc1 | 14.3
74 | CCN(CC)Cc1c(C(=O)N/N=C/c2cccc3ccccc23)nnn1-c1nonc1N | -0.25
75 | Cc1cc(C(=O)Cn2cncn2)c(C)n1CCc1ccc(F)cc1 | -9.81
76 | O=C(CCN1CCOCC1)Nc1ccccc1 | 7.63
77 | COc1ccc(Cl)cc1NC(=O)CCN1CCOCC1 | -23.1
78 | CCCNC(=O)COc1ncnc2sc(C)c(C)c12 | 2.57
79 | Cc1cc(C)cc(N(C(=O)CNC(=O)c2cccs2)C(C(=O)NC2CCCC2)c2cccnc2)c1 (stereo not drawn) | -9.22
80 | Cc1c(C2(O)C(=O)Nc3ccc(F)cc32)c(=O)n(-c2ccccc2)n1C (stereo not drawn) | 0.39
81 | C=CCOC(=O)C1=C(C)NC2(O)c3ccccc3C(=O)C12O (stereo not drawn) | 0.1
82 | N#C/C(=C\c1ccc(O)c(O)c1)C(=O)NCc1ccccc1 | 38.4
83 | CC1CCN(CCCCOc2ccc(Cl)cc2)CC1 | 20.8
84 | Cc1c(C)n(C)c2ccc(C(=O)NCCCN3CCCC3)cc12 | 28.8
85 | CCc1nn(CCCN2CCN(c3cccc(Cl)c3)CC2)c(=O)n1CCOc1ccccc1 | 9.36
86 | Cn1c(CN2CCCC2)nc2cc(NC(=O)COc3ccc(Cl)cc3)ccc21 | 24.1
87 | Cc1ccc(-c2nnc3sc(-c4ccncc4)nn23)cc1 | 25.5
88 | COc1ccc(C2C(C(=O)N3CCC4(CC3)OCCO4)CC(=O)N2c2ccc(OC)cc2)cc1 (stereo not drawn) | 12.2
89 | O=C(c1ccc2c(c1)[nH]c(=S)n1c3ccccc3nc21)N1CCN(c2cccc(Cl)c2)CC1 | 14.9
90 | COC(=O)Cc1ccc(NC(=S)NCc2ccc(Cl)cc2)cc1 | -22.3
91 | Cc1ccc(C)c(SCC(=O)Nc2ccc(S(=O)(=O)Nc3ncccn3)cc2)c1 | 34.1
92 | O=S(=O)(Nc1ncccn1)c1ccc(NC(=S)Nc2ccccc2Cl)cc1 | 36.4
93 | COc1cc(NS(=O)(=O)c2ccc(NC(=S)Nc3ccccc3)cc2)nc(OC)n1 | 36.1
94 | CCNC(=S)Nc1cccc(S(=O)(=O)Nc2ccccc2OC)c1 | 18.7
95 | NC(N)=NC(N)=Nc1cccc2ccccc12 | 18
96 | CCNC(=O)c1ccc(C2SCC(=O)N2CCc2ccccc2)cc1 (stereo not drawn) | 16.7

Row | SMILES | inhibition [%]
97 | COc1ccc(NC(=O)CN(C)S(=O)(=O)c2ccc(Cl)cc2)cc1Cl | 21.3
98 | COc1cccc(NC(=O)COC(=O)Cc2ccccc2[N+](=O)[O-])c1 | -2.16
99 | Oc1ccccc1N=Cc1c(O)ccc2oc3c(c12)CCCC3 | -7.38
100 | CC(=O)NCc1ccc(C(=O)CSc2nnc(-c3ccncc3)n2Cc2ccccc2)o1 | -20.9
101 | Cc1[nH]c2ccccc2c1/C=N/Nc1nc2ccccc2[nH]1 | 7.61
102 | O=C(CN(CCc1ccccc1)C(=O)CNS(=O)(=O)c1ccc(F)cc1)NCC1CCCO1 (stereo not drawn) | 13.2
103 | COc1ccc(/C=N/NC(=O)c2ccc3c(c2)OCO3)cc1 | 28.6
104 | OCn1ncn(-c2ccccc2)c1=S | -2.16
105 | CCN(CC)/C(N)=N/c1nc(C)cc(C)n1 | -12.9
106 | c1ccc(-c2nnc(-c3c[nH]c4ccccc34)nc2-c2ccccc2)cc1 | 13.8
107 | COC(=O)c1ccc(S(=O)(=O)N2CCC(c3nc4ccccc4o3)CC2)cc1 | 6.39
108 | Cc1cc(N2CCN(C3CCCCC3)CC2)nc2cccc(O)c12 | 21.3
109 | O=C(CN1C2=NCCCN2c2ccccc21)c1ccc2c(c1)OCO2 | 28
110 | O=C(CN1C2=NCCCN2c2ccccc21)c1ccc([N+](=O)[O-])cc1 | 24.9
111 | CC(C)N=C1NN=C(c2ccc(F)cc2)CS1 | -1.37
112 | COc1ccc(Nc2nc(NCC3CCCO3)c3ccccc3n2)c(OC)c1 (stereo not drawn) | 22.7
113 | COc1ccc(Cn2c(=N)c(C(=O)NCC3CCCO3)cc3c(=O)n4ccccc4nc32)cc1 (stereo not drawn) | 28.2
114 | COc1ccccc1Nc1nc(NCC2CCCO2)c2ccccc2n1 (stereo not drawn) | 33.1
115 | COc1ccc(Nc2nnc(SCC3CCCO3)s2)cc1 (stereo not drawn) | -4
116 | Cn1cc(S(=O)(=O)NCC2CCCO2)c(=O)n(C)c1=O (stereo not drawn) | 7.24
117 | COc1ccc(CCn2c(=N)c(C(=O)NCC3CCCO3)cc3c(=O)n4ccccc4nc32)cc1 (stereo not drawn) | 0.56
118 | Cc1cccn2c(=O)c3cc(C(=O)NCC4CCCO4)c(=N)n(C4CCCC4)c3nc12 (stereo not drawn) | -27.2
